High-throughput results (PubChem BioAssay)
CHX counter – counter-screen hit for Shiga toxin inhibitors, cycloheximide. AID 2314. max response, %. actives 12% (n = 300,000). cell reporter, cycloheximide protein synthesis inhibition counterscreen; in the data active = max response mostly above about 13%, no sharp cut-off; inactive = mostly below about 14%; also: read at 38.3 µM for the half of the compounds with a filed dose
AmpC no deterg – inhibitors of E. coli AmpC beta-lactamase without detergent; P00811; AmpC nitrocefin hydrolysis, absorbance 480 nm, 0.0001% Triton; Potency, µM (highest dose often 57.1 µM), hits mostly inhibitors; actives 0.52% (n = 330,000); AID 485341; also: nearly all actives have a fitted effect of over 20% in size
Target sequence (P00811 whole entry, looked up): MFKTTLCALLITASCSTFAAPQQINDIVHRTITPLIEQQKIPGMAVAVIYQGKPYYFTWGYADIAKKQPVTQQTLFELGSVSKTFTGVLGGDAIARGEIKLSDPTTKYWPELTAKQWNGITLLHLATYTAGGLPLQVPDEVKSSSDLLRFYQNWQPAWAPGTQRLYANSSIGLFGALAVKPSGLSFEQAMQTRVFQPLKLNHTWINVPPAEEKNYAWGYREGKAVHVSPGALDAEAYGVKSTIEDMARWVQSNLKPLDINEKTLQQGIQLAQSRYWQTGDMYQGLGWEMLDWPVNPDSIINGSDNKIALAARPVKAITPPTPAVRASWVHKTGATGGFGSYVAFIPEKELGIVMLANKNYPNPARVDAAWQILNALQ
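AmpC (5.3 nM in the dispensed reagent) in 20 mM phosphate pH 7.0 with 0.01% (detergent screen) or 0.0001% Triton X-100 was preincubated with compounds for 15 min at room temperature. Nitrocefin was then added from an 800 uM solution, and hydrolysis was followed at 480 nm.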
NS1 inh – influenza NS1 inhibition; Potency, µM (doses to about 46.1 µM); actives 0.4% (n = 270,000); AID 2326; calls by dose curve; also: actives are rising curves; nearly all actives have a fitted effect of over 50% in size
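A cell-based growth assay was used: compounds that relieve NS1-induced slow growth of budding yeast raise OD600. Assay medium was yeast nitrogen base with ammonium sulphate and -URA supplement, pH 6.0, with 2% galactose.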
AmpC detergent – AmpC beta-lactamase inhibition with detergent present; P00811; AmpC hydrolysis of nitrocefin, absorbance 480 nm, 0.01% Triton; Potency, µM (series often up to 114 µM), most hits filed as inhibitors; actives 0.041% (n = 370,000); also: nearly all actives have a fitted effect of over 25% in size
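AmpC (5.3 nM in the dispensed reagent) in 20 mM phosphate pH 7.0 with 0.01% (detergent screen) or 0.0001% Triton X-100 was preincubated with compounds for 15 min at room temperature. Nitrocefin was then added from an 800 uM solution, and hydrolysis was followed at 480 nm.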
Shiga inhibitor – blocks Shiga toxin action in Vero cells; inhibition, % at 38.7 µM; Vero cells, Shiga toxin protein synthesis inhibition reporter; actives 9.2% (n = 290,000); in the data active = inhibition mostly above about 28%, no sharp cut-off; inactive = mostly below about 43%
Numbers stand for hits; - = inactive; ? = inconclusive; . = no result given; [ ] = remark or other dose. This excerpt belongs to a sample that is enriched for hits. Unless noted, calls follow the shape of the dose curve; as a rule, active = well fitted curve in the direction sought with a large enough effect; inconclusive = small, poorly fitted or top-dose-only effect, or another doubt; inactive = no such curve, though single readings can be large; an effect the other way counts as inactive or inconclusive.

SMILES | CHX counter | AmpC no deterg | NS1 inh | AmpC detergent | Shiga inhibitor
Oc1ccc(-c2nc3ncccn3c2Nc2ccc3c(c2)OCO3)cc1 | - | - | - | - | -
Cc1cc(Cl)c2oc(C(=O)N3CCN(C(=O)c4ccco4)CC3)c(C)c2c1 | 38 | - | - | - | 65
Cc1cccc(OCCn2c(S(=O)(=O)O)nc3ccccc32)c1 | - | - | - | ? | -
O=C1c2ccccc2C(Nc2ccc(F)c(Cl)c2)N1Cc1ccco1 (stereo unspecified) | - | - | - | ? | -
CCCOC1(C(F)(F)F)NC(=O)N(c2ccc(Cl)cc2)C1=O (stereo unspecified) | . | . | . | - | .
O=C(O)c1ccccc1Nc1cc(Cl)cc(Cl)c1 | - | . | . | . | -
CCOC(=O)c1ccc(NC(=O)CSc2nc(-c3ccc(F)cc3)cc(C(F)(F)F)c2C#N)cc1 | . | . | . | - | .
CCn1cc(C=C2C(=O)c3ccccc3C2=O)c2ccccc21 | 12.3 | - | - | ? | -
CC(C)c1ccc(NC(=O)CN2CCN(c3ccccn3)CC2)cc1 | - | - | - | - | -
NS(=O)(=O)c1ccc2nc(NC(=O)Nc3ccc(F)cc3)sc2c1 | 46 | - | - | - | 54
CC1CCN(CCOc2ccc(OCc3ccccc3)cc2)CC1 | 39 | - | - | - | 54
COc1ccc2nc(SCC(C)=O)c(C#N)cc2c1 | 36 | - | - | - | 116
Cc1cc(N2CCOCC2)ccc1/C=C1\C(=O)NC(=O)N(c2ccccc2)C1=O | - | - | - | - | -
O=C(C1CC(c2ccccc2O)=NO1)N1CCCCC1 (stereo unspecified) | 48.2 | - | - | - | 132.8
Cc1ccc(NC(=O)CCOc2ccccc2C)cc1F | 30 | - | - | - | -
CNS(=O)(=O)c1ccc2nc(NC(=O)c3ccc(N4C(=O)CCC4=O)cc3)sc2c1 | - | - | - | - | -
Cc1cc(C(=O)Nc2ccccn2)no1 | 23 | - | - | - | 44
CC1CCCN(c2ccc(C(=O)NCc3ccco3)cc2[N+](=O)[O-])C1 (stereo unspecified) | - | - | - | - | 60.0
O=C(NCCc1ccccc1)C1CCN(S(=O)(=O)N2CCCC2)CC1 | - | - | - | - | -
Cc1noc(C)c1-c1ccc2ncnc(NCc3cccc(F)c3)c2c1 | - | . | . | . | -
Cc1ccc(C(=O)Nc2ccc(S(=O)(=O)NCc3ccco3)cc2)cc1 | 38 | - | - | - | 36
CCCN1CCCc2cc(CN(CCCN3CCOCC3)C(=O)Nc3ccc(Cl)c(Cl)c3)ccc21 | . | . | . | - | .
Fc1ccc2nc(Nc3nc4c(F)cc(F)cc4s3)sc2c1 | - | - | - | - | -
COc1cccc(OCc2nc3ccccc3n2Cc2ccccc2)c1 | . | . | . | - | .
COc1ccc(Nc2c(-c3ccco3)nc3ccc(C)cn23)cc1 | 31 | - | . | - | -
SMILES | CHX counter | AmpC no deterg | NS1 inh | AmpC detergent | Shiga inhibitor
Cc1ccccc1C(=O)n1nc(-c2ccco2)nc1NCc1ccc(Cl)cc1 | . | . | . | - | .
CC(Sc1nnc(Nc2ccccc2)s1)C(=O)Nc1nc(-c2ccccc2)cs1 (stereo unspecified) | - | -[2.29 µM] | - | - | -
N/C(=N/OC(=O)c1ccccc1Cl)c1nonc1N | 38 | - | . | - | 90
CC(=O)c1sc(NCCOc2ccc(C)cc2)nc1C | 27.5 | - | . | - | 59.6
O=C(CNC(=O)c1cccc(Br)c1)N/N=C/c1cccs1 | - | - | - | ? | -
Cc1cc(NC(=O)c2ccc(Cl)cc2)cc(C)c1OCC(=O)N1CCOCC1 | 33 | - | - | - | 77
Cc1nc(SCc2cc(=O)c3cccc(F)c3[nH]2)n[nH]1 | . | . | . | - | .
Cc1ccc(C)c(C(=O)Nc2nc3ccccc3[nH]2)c1 | - | - | - | - | 61
O=C(CS(=O)(=O)c1ccccc1)Nc1ccc(Cl)cn1 | - | - | - | - | 67.0
COc1ccccc1CC(=O)N1CCN(c2ccccc2F)CC1 | - | - | - | - | -
Cc1ccc(NC(=O)CSc2nnc(Cc3cccn3C)n2-c2ccc(F)cc2)cc1 | - | - | ? | ? | -
N/C(=N\OC(=O)c1ccc(Br)cc1)c1ccncc1 | 45 | - | . | - | 52
Cc1ccccc1NC(=O)c1cnn(-c2ccccc2)c1C | 41.8 | - | - | ? | 75.3
CCOC(=O)c1ccc(NC(=O)Nc2cc(C)on2)cc1 | 31.6 | - | - | - | 38.6
O=S(=O)(c1ccccc1)n1c(C(O)c2ccccn2)cc2ccccc21 (stereo unspecified) | - | - | - | - | -
FC(F)Oc1ccc(NC(=S)NCCc2ccccn2)cc1 | 29 | - | . | - | -
O=C(Nc1ccc(OC(=O)c2cccs2)cc1)c1ccco1 | 45 | - | - | - | 54
COc1ccc(C(=O)NCC(c2cccnc2)N2CCc3ccccc3C2)cc1OC (stereo unspecified) | . | . | . | - | .
O=C(CSc1ccccn1)c1ccc2c(c1)OCO2 | 37.2 | - | - | ? | 38.9
CCc1cccc(CC)c1NS(=O)(=O)c1ccc2c(c1)CCN2C(=O)C1CC1 | . | . | . | - | .
